# In publication PMC5540273 (PLoS ONE, 2017):
# Tests used:
# Conditions in all cases: concentration: 1 μM, replicates: in singlicate; n = 1
# [1] = test system: BLK
# [2] = test system: BMPR1A
# [3] = test system: BMPR1B
# [4] = test system: BMPR2
# [5] = test system: BMX
# [6] = test system: BRAF
# [7] = test system: T1, BRK
# T1 construct: gene PTK6
# [8] = test system: BRSK1
# [9] = test system: BRSK2
# [10] = test system: BTK
# 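Note: KINOMEscan kinase panel screen.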
Structure (SMILES),%Inh [1] [%],%Inh [2] [%],%Inh [3] [%],%Inh [4] [%],%Inh [5] [%],%Inh [6] [%],%Inh [7] [%],%Inh [8] [%],%Inh [9] [%],%Inh [10] [%]
CCn1cnc2c(N)ncnc21 [GW345098],12,24,15,35,41,0,8,5,0,0
C[C@@H](Oc1cc(-n2cnc3ccc(NC(=O)NC(C)(C)C)cc32)sc1C(N)=O)c1ccccc1Cl [GSK346294],0,0,0,5,22,0,17,10,15,6
N#Cc1ccc(-c2cc(-c3c[nH]nc3-c3ccccn3)ccn2)cc1 [GW693028],17,0,15,6,5,11,30,0,0,0
NCC(NC(=O)c1cc(-c2cn[nH]c2)c(-c2ccnc3[nH]ccc23)s1)c1ccccc1.O=C(O)C(F)(F)F.O=C(O)C(F)(F)F (centres unmarked) [GSK1325775],0,0,80,4,0,0,0,30,21,0
Cc1cccc(Cn2ccn3c(=O)cc(N4CCOCC4)nc23)c1 [GSK2297542],57,0,0,0,27,4,22,0,6,0
Cn1ccc2ncnc(Oc3ccc(NC(=O)Nc4ccncc4)c(Cl)c3)c21,0,1,0,20,0,0,0,0,0,0
O=C1NC(=O)C(N2CCc3ccccc32)=C1c1cccc(Cl)c1 [SB-408010],0,23,0,4,26,3,0,0,0,23
Nc1nc(-c2ccc3c(N)n[nH]c3c2)cc(N2CCCC2)n1 [GSK2227430],7,0,0,0,1,0,20,0,0,0
O=C(c1ccc(-c2cc(-c3c[nH]nc3-c3ccccn3)ccn2)cc1)N1CCOCC1 [GW812171],0,0,11,16,0,32,0,0,10,0
CCCCCc1nc2c(N)ncnc2n1CCCCC [SKF-97255],16,19,0,40,3,0,0,0,22,0
c1ccc(-c2n[nH]cc2-c2ccnc3ccccc23)nc1 [GW271431],49,0,13,0,22,0,22,0,0,0
O=C1Cc2cc(Nc3nc(NCc4cccc(S(=O)(=O)C(F)(F)F)c4)ncc3C(F)(F)F)ccc2N1,1,0,18,19,0,1,0,3,0,0
CN1c2ccc(CNc3ccc(F)cc3)cc2-c2c(cnn2C)S1(=O)=O,0,0,0,0,0,36,0,0,0,0
O=C(NCCCN1CCOCC1)c1cccc(Nc2nccc(Nc3ccc(Oc4ccccc4)cc3)n2)c1 [GW663929],95.4,0,0,15,54,0,69,6,0,51
Nc1nccc(-c2c(-c3ccc(F)cc3)ncn2C2CCN(CC(F)(F)F)CC2)n1 [SB-236560],0,0,0,45,0,0,0,40,0,37
N#Cc1c(N2CCOCC2)sc(-c2ccn[nH]2)c1-c1ccc(Cl)cc1,0,21,0,17,14,0,8,0,18,8
c1ccc(-c2cc(-c3c[nH]nc3-c3ccccn3)ccn2)cc1 [GW576604],37,1,0,4,3,0,0,0,0,0
Cc1nnc(-c2ccc3occ(-c4ccc(C(C)O)cc4)c3c2)o1 (centres unmarked),2,2,23,2,44,1,0,10,13,0
NS(=O)(=O)c1cccc(-c2ccc3nccc(-c4cccc(S(N)(=O)=O)c4)c3c2)c1 [GW867253],0,0,3,33,0,0,0,0,5,0
O=C(Nc1cccc(-c2nn3ncccc3c2-c2ccnc(Nc3cccc(C(F)(F)F)c3)n2)c1)c1c(F)cccc1F [GSK299495],95.9,0,0,23,72,69,71,0,0,66
